In PubChem BioAssay (NCATS):
Several values for one entry are separate records, joined by “and”; a condition that tells them apart may be missing. Identical values can stand only once. Inconclusive results are not listed. Activity calls are given as the source filed them. Unless noted, the call rests on the fitted dose curve; in most records, active means well fitted curve in the direction sought with a large enough effect; inconclusive means small, poorly fitted or top-dose-only effect, or another doubt; inactive means no such curve, though single readings can be large; an effect the other way counts as inactive or inconclusive.

How the values were obtained:
7G8 = test: qHTS profiling for inhibitors of Plasmodium falciparum proliferation (AID 504749); further: nearly all actives have a fitted effect of over 60% in size; further: potency means the concentration at half of the fitted maximal effect; details: P. falciparum in erythrocytes, SYBR Green DNA, 72 h; series mostly up to 12.8 µM
Procedure, shortened: (§1)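 Fluorescence of SYBR Green-bound parasite DNA, read at 485/535 nm, served as the growth measure. Infected erythrocytes were cultured with compound 72 h; artemisinin (0.29 uM) and DMSO wells defined the normalization range.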

AA1029 = test: as above; details: P. falciparum in erythrocytes, SYBR Green DNA, 72 h; series mostly up to 12.8 µM
Procedure, shortened: as §1

ATS95 = test: as above; details: P. falciparum in erythrocytes, SYBR Green DNA, 72 h; series mostly up to 12.8 µM
Procedure, shortened: as §1

CP260 = test: as above; details: P. falciparum in erythrocytes, SYBR Green DNA, 72 h; series mostly up to 12.8 µM
Procedure, shortened: as §1

CP265 = test: as above; details: P. falciparum in erythrocytes, SYBR Green DNA, 72 h; series mostly up to 12.8 µM
Procedure, shortened: as §1

CP286 = test: as above; details: P. falciparum in erythrocytes, SYBR Green DNA, 72 h; series mostly up to 12.8 µM
Procedure, shortened: as §1

CP335 = test: as above; details: P. falciparum in erythrocytes, SYBR Green DNA, 72 h; series mostly up to 12.8 µM
Procedure, shortened: as §1

DFO2036 = test: as above; details: P. falciparum in erythrocytes, SYBR Green DNA, 72 h; series mostly up to 12.8 µM
Procedure, shortened: as §1

GB4 = test: as above; details: P. falciparum in erythrocytes, SYBR Green DNA, 72 h; series mostly up to 12.8 µM
Procedure, shortened: as §1

P93_24 = test: as above; details: P. falciparum in erythrocytes, SYBR Green DNA, 72 h; series mostly up to 12.8 µM
Procedure, shortened: as §1

P94_40 = test: as above; details: P. falciparum in erythrocytes, SYBR Green DNA, 72 h; series mostly up to 12.8 µM
Procedure, shortened: as §1

TAB109 = test: as above; details: P. falciparum in erythrocytes, SYBR Green DNA, 72 h; series mostly up to 12.8 µM
Procedure, shortened: as §1

[1] = S16 Schwann cell PMP22 intronic element beta-lactamase assay (AID 624044; calls by dose curve; further: nearly all actives have a fitted effect of over 15% in size)
Procedure, shortened: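 Beta-lactamase reporter under a PMP22 intronic regulatory element in stable S16 rat Schwann cells; 24 h compound exposure. 460 nm blue signal normalized between DMSO (0%) and potassium clavulanate, with 535 nm FRET tracking viability; curves classed by r2 and response.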

PC26 = test: qHTS profiling for inhibitors of Plasmodium falciparum proliferation (AID 504749); further: nearly all actives have a fitted effect of over 60% in size; further: potency means the concentration at half of the fitted maximal effect; details: P. falciparum in erythrocytes, SYBR Green DNA, 72 h; series mostly up to 12.8 µM
Procedure, shortened: as §1

[2] = target: Cytochrome P450 1A2 (Homo sapiens) (UniProt P05177); test: p450-cyp1a2 (AID 410; calls by dose curve; further: potency means the concentration at half of the fitted maximal effect)
Procedure, shortened: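 20nM CYP1A2, 100uM Luciferin-ME (=Km), 100mM KPO4; cpd 10 min RT; +NADPH regen, 60 min RT; stop/detect 20 min; luminescence. Normalized to furafylline 57 uM = full inhibition.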

[3] = target: Cytochrome P450 2C19 (Homo sapiens) (UniProt P33261); test: qHTS Assay for Inhibitors and Substrates of Cytochrome P450 2C19 (AID 899); further: nearly all actives have a fitted effect of over 60% in size; further: potency means the concentration at half of the fitted maximal effect
Procedure, shortened: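 NADPH-dependent conversion of Luciferin-H EGE (10uM, at KM) by 5nM enzyme in 50mM KPO4, 60 min at 37C following 10 min compound preincubation. Stopped with luciferin detection buffer; luminescence read after 20 min.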

[4] = target: Cytochrome P450 3A4 (Homo sapiens) (UniProt P08684); test: qHTS Assay for Activators of Cytochrome P450 3A4 (AID 885); further: nearly all actives have a fitted effect of over 65% in size
Procedure, shortened: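 Luminescent readout of luciferin formed from 25 uM Luciferin-PPXE (KM level) by 20 nM CYP3A4 in 200 mM KPO4, with 60 min NADPH-driven reaction at room temperature after 10 min compound exposure. Ketoconazole (57 uM) defined 100% inhibition.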

[5] = target: Cytochrome P450 2C9 (Homo sapiens) (UniProt P11712); test: qHTS Assay for Inhibitors and Substrates of Cytochrome P450 2C9 (AID 883); further: potency means the concentration at half of the fitted maximal effect; nearly all actives have a fitted effect of over 60% in size
Procedure, shortened: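 A luminogenic readout tracked human CYP2C9 (10nM) converting deoxyluciferin (100uM, at KM) in 25mM KPO4 during 60 min at 37C with regenerated NADPH. Values normalized to 57uM sulphaphenazole as complete inhibition.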

[6] = target: Cytochrome P450 2D6 (Homo sapiens) (UniProt P10635); test: qHTS Assay for Inhibitors and Substrates of Cytochrome P450 2D6 (AID 891)
Procedure, shortened: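 Luminescent read-out of luciferin formed by 5 nM human CYP2D6 demethylating 30 uM Luciferin-ME EGE (Km level) over 60 min at room temperature after NADPH regeneration addition. Data normalized to full inhibition by 1.43 uM quinidine.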

[7] = target: Cytochrome P450 3A4 (Homo sapiens) (UniProt P08684); test: qHTS Assay for Inhibitors and Substrates of Cytochrome P450 3A4 (AID 884); further: potency means the concentration at half of the fitted maximal effect; nearly all actives have a fitted effect of over 50% in size
Procedure, shortened: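 Luminescent readout of luciferin produced by CYP3A4 (20 nM) dealkylation of Luciferin-PPXE, 25 uM (its KM). NADPH-driven reaction ran 60 min at RT after 10 min compound preincubation; data scaled to 57 uM ketoconazole as 100% inhibition.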

Measured: Potency

Chain of Cytochrome P450 1A2 (Homo sapiens) (P05177 whole entry, looked up): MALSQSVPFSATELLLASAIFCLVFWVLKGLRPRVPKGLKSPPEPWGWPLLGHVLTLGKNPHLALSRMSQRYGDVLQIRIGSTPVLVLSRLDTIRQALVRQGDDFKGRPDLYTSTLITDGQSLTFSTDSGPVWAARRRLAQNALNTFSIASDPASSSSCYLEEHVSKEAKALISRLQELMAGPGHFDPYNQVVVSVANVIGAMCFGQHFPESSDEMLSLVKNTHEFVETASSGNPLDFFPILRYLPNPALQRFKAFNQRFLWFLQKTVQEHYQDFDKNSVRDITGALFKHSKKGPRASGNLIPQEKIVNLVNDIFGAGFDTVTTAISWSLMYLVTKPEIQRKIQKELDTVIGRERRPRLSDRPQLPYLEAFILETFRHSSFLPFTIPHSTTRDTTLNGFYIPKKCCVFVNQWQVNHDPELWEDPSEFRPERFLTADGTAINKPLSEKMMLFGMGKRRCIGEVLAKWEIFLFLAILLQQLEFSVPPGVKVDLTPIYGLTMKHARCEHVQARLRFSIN
Chain of Cytochrome P450 3A4 (Homo sapiens) (P08684 whole entry, looked up): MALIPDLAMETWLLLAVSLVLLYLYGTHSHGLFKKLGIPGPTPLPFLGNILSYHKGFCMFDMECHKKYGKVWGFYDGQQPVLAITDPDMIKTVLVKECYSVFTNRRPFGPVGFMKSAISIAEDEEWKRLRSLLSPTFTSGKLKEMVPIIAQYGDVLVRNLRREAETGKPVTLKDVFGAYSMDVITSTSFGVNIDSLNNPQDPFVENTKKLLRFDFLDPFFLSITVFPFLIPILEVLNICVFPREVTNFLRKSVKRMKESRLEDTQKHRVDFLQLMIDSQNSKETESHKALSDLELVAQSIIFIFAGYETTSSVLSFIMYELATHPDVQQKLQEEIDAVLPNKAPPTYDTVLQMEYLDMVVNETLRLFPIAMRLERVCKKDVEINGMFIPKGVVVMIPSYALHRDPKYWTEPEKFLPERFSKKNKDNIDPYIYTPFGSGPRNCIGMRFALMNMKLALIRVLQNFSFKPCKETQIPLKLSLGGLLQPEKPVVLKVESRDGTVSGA
Chain of Cytochrome P450 2C19 (Homo sapiens) (P33261 whole entry, looked up): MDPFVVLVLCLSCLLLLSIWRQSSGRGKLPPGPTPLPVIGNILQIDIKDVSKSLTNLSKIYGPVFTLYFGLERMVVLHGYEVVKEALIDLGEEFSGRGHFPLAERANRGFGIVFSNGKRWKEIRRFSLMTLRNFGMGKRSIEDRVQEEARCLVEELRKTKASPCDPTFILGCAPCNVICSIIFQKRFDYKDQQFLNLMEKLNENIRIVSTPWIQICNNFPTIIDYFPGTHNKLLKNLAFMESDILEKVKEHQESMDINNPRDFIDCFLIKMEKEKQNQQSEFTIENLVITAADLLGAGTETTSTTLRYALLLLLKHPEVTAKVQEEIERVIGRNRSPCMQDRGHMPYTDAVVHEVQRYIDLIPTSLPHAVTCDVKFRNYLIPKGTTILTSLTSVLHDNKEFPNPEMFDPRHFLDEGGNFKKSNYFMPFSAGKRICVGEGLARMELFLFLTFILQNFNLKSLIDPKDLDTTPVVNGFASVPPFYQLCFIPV
Chain of Cytochrome P450 2C9 (Homo sapiens) (P11712 whole entry, looked up): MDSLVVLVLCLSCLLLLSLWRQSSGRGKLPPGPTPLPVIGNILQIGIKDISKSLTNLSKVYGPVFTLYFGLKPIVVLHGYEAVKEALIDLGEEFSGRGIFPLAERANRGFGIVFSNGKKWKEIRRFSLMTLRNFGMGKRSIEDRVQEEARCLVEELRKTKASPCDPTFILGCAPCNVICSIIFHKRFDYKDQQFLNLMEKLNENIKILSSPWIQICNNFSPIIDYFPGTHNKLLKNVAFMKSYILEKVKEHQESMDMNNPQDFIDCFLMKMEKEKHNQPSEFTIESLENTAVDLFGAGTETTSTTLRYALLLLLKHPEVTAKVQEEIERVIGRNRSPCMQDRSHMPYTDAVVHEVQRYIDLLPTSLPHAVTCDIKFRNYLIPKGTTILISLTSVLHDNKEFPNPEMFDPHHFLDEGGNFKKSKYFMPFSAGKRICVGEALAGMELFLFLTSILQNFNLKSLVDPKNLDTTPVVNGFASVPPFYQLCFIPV
Chain of Cytochrome P450 2D6 (Homo sapiens) (P10635 whole entry, looked up): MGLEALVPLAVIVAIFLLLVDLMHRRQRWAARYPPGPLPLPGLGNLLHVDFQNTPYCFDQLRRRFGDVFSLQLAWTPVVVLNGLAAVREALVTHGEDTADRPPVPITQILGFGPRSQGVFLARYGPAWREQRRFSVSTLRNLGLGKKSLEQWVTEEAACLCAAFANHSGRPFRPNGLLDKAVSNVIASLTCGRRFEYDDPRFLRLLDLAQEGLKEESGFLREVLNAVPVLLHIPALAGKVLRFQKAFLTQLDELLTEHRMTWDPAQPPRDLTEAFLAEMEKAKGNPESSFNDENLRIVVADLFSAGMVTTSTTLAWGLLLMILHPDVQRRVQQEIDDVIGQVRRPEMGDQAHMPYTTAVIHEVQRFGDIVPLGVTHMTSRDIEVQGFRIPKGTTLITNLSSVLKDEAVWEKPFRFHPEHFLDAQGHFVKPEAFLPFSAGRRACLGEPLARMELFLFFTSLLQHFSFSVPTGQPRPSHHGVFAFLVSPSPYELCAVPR

CC[C@H]1NC(=O)c2cc(S(N)(=O)=O)c(Cl)cc2N1
not listed: [1] | PC26 | [2] | [3] | [4] | [5] | [6] | [7]
inactive: all other assays above

CN[C@H]1[C@H](O)[C@@H](O[C@@H]2[C@H](O)[C@@H](O[C@H]3OC(CN)=CC[C@H]3N)[C@@H](N)C[C@H]2N)OC[C@@]1(C)O
not listed: [2] | [3] | [4] | [5] | [6] | [7]
inactive: all other assays above

CN(C)CCO[C@@H](c1ccc(Cl)cc1)c1ccccn1
inactive: [2] | [3]

c1ccc2c(c1)CCCc1cc(NCCN3CCOCC3)nnc1-2
inactive: [2] | [4]

Clc1ccc(CC[C@H](Cn2ccnc2)Sc2c(Cl)cccc2Cl)cc1
inactive: [4] | [1]
active: [2] 3980 nM | [5] 12.6 nM | [6] 1260 nM | [3] 2.5 nM | 7G8 891 nM | GB4 3220 nM | P93_24 2240 nM | PC26 4550 nM

CC[C@@H]1OC(=O)[C@H](C)[C@H](O[C@@H]2C[C@](C)(OC)[C@H](O)[C@H](C)O2)[C@H](C)[C@H](O[C@@H]2O[C@@H](C)C[C@@H](N(C)C)[C@@H]2O)[C@](C)(O)C[C@H](C)C(=O)[C@H](C)[C@H](O)[C@]1(C)O
inactive: [2] | [4]

CN1CCC2(CC1)CCN(C(=O)c1ccncc1)CC2
inactive: [2]

COc1ccc([C@@H]2CC(=O)c3c(O)cc(O)cc3O2)cc1O
active: [7] 15800 nM | [3] 5.01 µM and 7.94 µM
inactive: [4]

C[C@H]1CS(=O)(=O)CCN1/N=C\c1ccc([N+](=O)[O-])o1
inactive: AA1029 | ATS95 | CP265 | CP286 | CP335 | DFO2036 | P93_24 | P94_40 | PC26

CC(C)(C)NC(=O)[C@@H]1CC[C@@H]2[C@@H]3CC[C@@H]4NC(=O)C=C[C@@]4(C)[C@H]3CC[C@]21C
not listed: 7G8 | [1] | [2] | [3] | [4] | [5] | [6] | [7]
inactive: all other assays above

COc1cc(OC)c2c(c1Cl)O[C@@]1(C2=O)[C@H](C)CC(=O)C[C@@H]1OC
inactive: [4]

CO[C@H]1[C@H](O[C@H]2O[C@@H](C)[C@@H](O[C@@H]3C[C@](C)(O)[C@H](O)[C@H](C)O3)[C@@H](N(C)C)[C@@H]2O)[C@@H](CC=O)C[C@@H](C)[C@@H](O[C@H]2CC[C@H](N(C)C)[C@H](C)O2)/C=C\C=C/C[C@@H](C)OC(=O)C[C@H]1O
active: TAB109 1580 nM
inactive: CP265 | DFO2036 | PC26

O=C(N/N=C\c1ccc([N+](=O)[O-])o1)c1ccc(O)cc1
active: 7G8 794 nM | AA1029 3980 nM | ATS95 3160 nM | CP260 2510 nM | CP265 3160 nM | CP286 2510 nM | CP335 2030 nM | GB4 1810 nM | P93_24 2820 nM | P94_40 3550 nM | PC26 5730 nM | TAB109 2240 nM

C=C1c2c(Cl)ccc(O)c2C(O)=C2C(=O)[C@@]3(O)C(O)=C(C(N)=O)C(=O)[C@@H](N(C)C)[C@@H]3[C@@H](O)[C@H]12
active: 7G8 3160 nM
inactive: [1] | ATS95 | CP265 | P94_40

Cn1nnnc1SCC1=C(C(=O)O)N2C(=O)[C@@H](NC(=O)[C@@H](O)c3ccccc3)[C@@H]2SC1
inactive: AA1029 | ATS95 | CP260 | CP265 | CP286 | CP335 | GB4 | P93_24 | P94_40 | PC26 | TAB109

NC[C@@H]1O[C@H](O[C@@H]2[C@H](O[C@@H]3O[C@H](CO)[C@@H](O)[C@@H]3O)[C@@H](O)[C@@H](N)C[C@H]2N)[C@@H](N)[C@H](O)[C@@H]1O
not listed: 7G8 | [2] | [3] | [4] | [5] | [6] | [7]
inactive: all other assays above

CC(=O)OCC(=O)[C@@]12OC(C)(C)O[C@@H]1C[C@H]1[C@H]3C[C@H](F)C4=CC(=O)C=C[C@@]4(C)[C@]3(F)[C@H](O)C[C@@]12C
not listed: 7G8 | [1] | [2] | [3] | [4] | [5] | [6] | [7]
inactive: all other assays above

CC(C)(C)NC[C@H](O)COc1cccc2c1C[C@@H](O)[C@@H](O)C2
not listed: DFO2036 | [2] | [3] | [4] | [5] | [6] | [7]
inactive: all other assays above

CN[C@H]1[C@@H](O)[C@@H](NC)[C@@H]2O[C@@]3(O)C(=O)C[C@@H](C)O[C@H]3O[C@H]2[C@H]1O
not listed: [1] | [2] | [3] | [4] | [5] | [6] | [7]
inactive: all other assays above
